# Among all 1,400 compounds or so, about 30 (2%) were called active. Roughly 15% stayed inconclusive and do not appear here. For the sample, actives were picked, then their nearest neighbours and some compounds at random. Values without a mark were called inactive. Calls follow the shape of the dose curve; as a rule, active = well fitted inhibition curve with a large enough effect; inconclusive = small, poorly fitted or top-dose-only effect; inactive = flat fitted curve, though single readings scatter.
# Assay: Firefly Luciferase Counterscreen for Inhibitors of ATXN expression
# Settings: luminescence; series mostly up to 57.5 µM; activity change, negative = inhibition: at the top concentration
# Description: University of Utah School of Medicine, Salt Lake City, Utah
# Spinocerebellar ataxia type 2 (SCA2) is a multisystem neurodegenerative disease caused by a dominantly acting mutation leading to expansion of a polyQ domain in the ataxin-2 protein (ATXN2). SCA2 patients develop progressive ataxia and later lose function in other neuronal systems. Prominent parkinsonian signs develop in some patients. Like many neurodegenerative disorders, no symptomatic or disease-modifying treatments are known.
# The primary objective of the proposed research is to identify compounds inhibiting ATXN2 expression and to test them for efficacy in SCA2 mouse models. We have developed a cell-based assay paired with an in vivo mouse model using identical luciferase expression constructs. This approach takes advantage of an ATXN2-luciferase transgene, with the luciferase gene flanked by the upstream and downstream portions of the ATXN2 gene. Here we describe a 5-7 dose quantitative high thoroughput screen (qHTS) for compounds lowering ATXN2 expression. We screened the NIH Molecular Libraries Small Molecule Repository (MLSMR) and NCGC's mechanistically annotated (MIPE) and drug repurposing (NPC) collections of compounds for lowering expression of an ATXN2-luciferase reporter in HEK-293 cells. The assay is a multiplexed cell viability assay to ensure target reduction in the absence of cytotoxicity. Secondary qHTS assays included a CMV-luciferase reporter expressed in HEK-293 cells as well as a biochemical assay using recombinant luciferase to detect inhibitors of the reporter enzyme. Compounds that inhibit ATXN2 expression but is not cytotoxic were selected for confirmatory and secondary screens.
# PROTOCOL TABLE (as described by Inglese J, Shamu CE and Guy RK. 2007)
# SEQUENCE No. (e.g., 1, 2, 3, etc.); […] (e.g., Cells, Incubation, Reagent, etc.); VALUE; DESCRIPTION.
# 2; Compounds; 23 nL; Kalypsis pintool (Wako USA) equipped with a 1536-well pin head.
# 3; Enzyme; 1 uL; recombinant firefly luciferase (prepared in 50 mM Tris HCl pH7.5, 10 mM MgCl2, 0.05% BSA, 0.01% Tween20) at final concentration of 10 nM. Wells containing buffer only were used as control (set as 100% inhibition when normalizing data).
# 4; Incubation; 10 min; room temperature.
# 5; Detection; Luminescence; Viewlux plate reader (PerkinElmer).
# NOTES (numbers refer to Sequence numbers above)
# 1. Luciferase substrate is added to 1536 well, Greiner white assay plate. Evaporation was prevented by covering assay plates with metal lids containing holes to allow gas diffusion.
# 2. Compounds were added in a dose response manner with the final concentrations of 57, 11.4, 2.28, 0.46, 0.091, 0.018, 0.0037 uM. Vehicle-only plates, with DMSO being pin-transferred to columns 5-48, were inserted uniformly at the beginning and the end of each library to monitor and record any shifts in assay performance.
# 3. Recombinant firefly luciferase (10 nM final concentration) is added to the assay plate.
# 5. End-point luminescence is then measured on the Viewlux (PerkinElmer) imager equipped with a clear emission filter using a 2 sec exposure.
# Inglese J, Shamu CE and Guy RK, Reporting data from high throughput screening of small molecule libraries, Nature Chemical Biology, 2007, 3(8): 438-441. doi.org/10.1038/nchembio0807-438.
# % is scaled to controls: 0 for no effect and ±100 for the full control effect; potency is read from the fitted curve at half-maximal effect.
SMILES,"activity change, negative = inhibition [%]",Potency
OC[C@@H]1CN(Cc2ccc(-c3ccccc3)cc2)C[C@H](n2cnc3c(Nc4ccccc4)ncnc32)O1,1.15,–
Cc1ccc(OCCCC(=O)NNC(=O)c2ccccn2)cc1,-1.95,–
O=C(CNC(=O)c1ccccc1F)N/N=C/c1cc(Br)ccc1OC(=O)/C=C/c1ccco1,-17.1,–
CN1CCN(c2cc(-c3cc(O)c4ncccc4c3)ccn2)CC1,-1.23,–
CN(C)CCNc1ccc(CO)c2sc3ccc(O)cc3c(=O)c12,-5.83,–
O=C(CSc1n[nH]c(-c2ccccn2)n1)Nc1ccc(F)cc1,-11.7,–
CC(=O)Nc1ccc(CNc2nc(NC(C)C)nc3cc(-c4ccccc4)sc23)cc1,–,14.1 µM (active)
CCc1nc2c(OCc3ccc(Cl)cc3)cccn2c1N(C=O)Cc1ccc(OC)cc1,-3.69,–
CCCC(=O)N1CCCC(c2cc(C(=O)Nc3ccccc3)no2)C1 (stereo not given),–,1.41 µM (active)
CCn1c2ccccc2c2cc(/C=N/NC(=O)c3ccccc3)ccc21,-10,–
COc1ccccc1N(CC(=O)N/N=C/c1c(O)ccc2ccccc12)S(C)(=O)=O,-10.5,–
Clc1ccc(C[n+]2cc(-c3ccccc3)n3c2CCCCC3)c(Cl)c1,5.15,–
Cc1ccc(Cl)cc1N1CCN(C(=O)CCS(=O)(=O)c2ccc3c(c2)NC(=O)CO3)CC1,2.23,–
CCC1=C(CC2NCCc3ccccc32)CC2c3cc(OC)c(OC)cc3CCN2C1 (stereo not given),-1.08,–
OC(CNCCc1ccccc1)COc1ccc(OCC(O)CNCCc2ccccc2)cc1 (stereo not given),3.74,–
Cc1ccc(/C=C2/CNC/C(=C/c3ccc(C)cc3)C2=O)cc1,-13,–
O=C(N/N=C/c1cc([N+](=O)[O-])ccc1O)c1c[nH]c2ccccc12,-4.35,–
Cc1nc2ccccc2c(=O)n1/N=C/c1c(O)ccc2oc3c(c12)CCCC3,-0.379,–
C=CCc1cccc(/C=N/NC(=O)CCC(=O)Nc2ccc(F)cc2)c1O,2.3,–
COc1ccccc1Cc1c(-c2ccco2)nc2c(C)cc(Br)cn12,–,15.8 µM (active)
Oc1ccc(N2CCN(c3ccnc4cc(Cl)ccc34)CC2)cc1,-6.51,–
CN1CCN(c2ccc(-c3cc(NC=O)c4ncc(-c5ccc(F)c(Cl)c5)n4c3)cc2)CC1,–,15.8 µM (active)
CC(=O)Nc1cccc(-c2ccnc3c2CC(C)(C(=O)Nc2ccc(Cl)c(C(F)(F)F)c2)O3)c1 (stereo not given),-1.06,–
CS(=O)(=O)Nc1cccc(NC(=O)c2cccc3c(-c4cccc(C(N)=O)c4)coc23)c1,–,14.1 µM (active)
CCc1sc(C(=O)Nc2nc(-c3ccccn3)cs2)cc1C,–,6.31 µM (active)

SMILES,"activity change, negative = inhibition [%]",Potency
Cc1ccc(C(C)C)c(OCc2ccc(C(=O)N/N=C/c3ccc(O)cc3O)cc2)c1,-15.1,–
COc1cc(C(=O)NC(=S)NNC(=O)c2cnccn2)cc(OC)c1OC,-7.31,–
COC(=O)c1cc(NC(=O)c2cc(-c3ccc(C(F)(F)F)cc3)oc2C(F)(F)F)ccc1N1CCOCC1,-5.33,–
CC1C(=O)C(C)C(c2cc(Br)ccc2O)NC1c1cc(Br)ccc1O (stereo not given),-3.17,–
O=C(CSc1n[nH]c(-c2ccccn2)n1)Nc1ccccc1,-13.1,–
CCOC(=O)c1c(C)nn(-c2ccc(NC(=O)c3cccs3)cc2)c1C,-9.56,–
Cc1ccc(C2CC(=O)Nc3c2ccc2ccccc32)cc1[N+](=O)[O-] (stereo not given),-4.69,–
C=CCc1cccc(/C=N/NC(=O)C[n+]2ccccc2)c1O,49.8,–
Cc1cc(NC(c2cccnc2)c2ccc3cccnc3c2O)no1 (stereo not given),-3.83,–
c1ccc(CNc2nc(-c3ccccn3)nc3ccccc23)cc1,-7.78,–
O=C(NCc1ccccc1Cl)C1CCCN(C(=O)Nc2ccc(F)cc2)C1 (stereo not given),-2.7,–
Cc1nc2ccccc2c(=O)n1/N=C/c1cc(Br)ccc1O,-6.67,–
COc1ccc(CNC(=O)Nc2nc(C(N)Cc3ccc(Cl)cc3)cs2)cc1 (stereo not given),-1.52,–
COc1ccccc1-c1cc(NC=O)c2ncc(-c3ccc(F)cc3)n2c1,-1.97,–
COc1cccc(NC(=S)/C(=C(\[O-])c2cc(C)n(-c3ccccc3F)c2C)[n+]2ccc(N(C)C)cc2)c1,–,15.8 µM (active)
CCn1cc(Cl)c(C(=O)N2N=C(c3ccc4ccccc4c3)CC2c2ccccc2O)n1 (stereo not given),-3.47,–
CN(C(=O)c1cnc(N2CCN(c3ncccn3)CC2)c2ccccc12)c1ccc(Cl)cc1,2.16,–
O=C(Nc1nc(-c2ccccn2)cs1)Nc1ccc(F)cc1F,–,25.1 µM (active)
CN1CCC(N(C)S(=O)(=O)c2ccc(NC(=O)COc3ccc(Br)cc3Cl)cc2)CC1,-14.6,–
O=[N+]([O-])c1cc(Cl)c(O)c2ncccc12,-17.6,–
COc1ccc(S(=O)(=O)Nc2ccc(F)cc2)cc1N(C)S(=O)(=O)c1ccc(Cl)cc1,-4.61,–
Cn1ncc2c(N3CCN(c4ccc(Cl)c(Cl)c4)CC3)ncnc21,-0.373,–
CC[n+]1c(/C=C/N(C)c2ccccc2)oc2ccc(F)cc21,2.57,–
Fc1ccc(Nc2nnc(C(F)(F)F)s2)cc1Cl,-13.2,–
O=C(COc1nsnc1N1CCOCC1)N/N=C/c1ccccc1O,-13.4,–

# Source: PubChem BioAssay AID1745846 (National Center for Advancing Translational Sciences (NCATS), 2022)
